# Assay results: PubChem BioAssay (NCI)
# The panel holds about 83,000 compounds, 20% with a hit somewhere; the sample as a whole holds those more often.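 Cell lines were cultured in 96-well plates, exposed to a single compound concentration, and assessed for percent growth 48 hours later.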 Active and inactive are the calls of the source. Rule for the calls: active = growth percent below 10; inactive = the rest.
# System: MDA-MB-468 breast
# Assay: NCI-60 one-dose screen, 48 h (100 = growth as untreated, 0 = no growth, -100 = all killed)
# Conditions: 10 µM unless noted
row,SMILES,growth
1,CC(C)c1cc(N=O)cc(C(C)C)c1O,81.8% (inactive)
2,N=C(N)N=Nc1ccc(NN=C(N)N)cc1,103% (inactive)
3,CCN(CC)CCNCC(O)Cc1ccc(OC)cc1 (stereo not given),105% (inactive)
4,COc1cccc(-c2nn(C(C)(C)C)cc2-c2ccnc(NCCCNS(=O)(=O)c3cccc4ccccc34)c2)c1,110% (inactive)
5,O=C(Cc1ccc([N+](=O)[O-])cc1)Oc1ccccc1,113% (inactive)
6,CCSCC1CC(O)(c2ccccc2)C(c2ccccc2)C(c2ccc(Cl)cc2)O1 (stereo not given),35.9% (inactive)
7,CSc1ccc(C(=O)C[n+]2cccc(C)c2)cc1,91.1% (inactive)
8,CS(=O)(=O)c1ccc(C(=O)N/N=C/c2ccccc2Cl)cc1,96.1% (inactive)
9,NC(=O)c1ccccc1NC(=O)c1ccccc1Cl,125% (inactive)
10,Cc1nc(N)[nH]c(=O)c1C,103% (inactive)
11,COc1ccc(/C=C(\C#N)c2cc(OC)c3c(c2)OCO3)cc1,-4.06% (active)
12,COc1cc(OC)c(NC(=O)C(Sc2nc(C)cc(C)c2C#N)c2ccccc2)cc1Cl (stereo not given),93.6% (inactive)
13,Cc1nn(-c2ccc(Cl)cc2)c(=O)n1CCn1cnc2ccccc21,117% (inactive)
14,CCNC(=O)Oc1ccc(/C(=C(/CC)Cc2ccccc2)c2ccc(OCCN3CCCC3)cc2)cc1,87.5% (inactive)
15,O=C(c1ccccc1)C(Cl)C(Cl)c1ccccc1 (stereo not given),17.6% (inactive)
16,COc1cccc(-c2ccc3c(c2)C2CCN(Cc4ccccc4)C3C2)c1 (stereo not given),67.9% (inactive)
17,O=C1/C(=C/c2ccc([N+](=O)[O-])cc2)Oc2ccc(O)cc21,-63.3% (active)
18,NS(=O)(=O)c1nnc(/N=C/c2c(O)[nH]c3ccccc23)s1,109% (inactive)
19,COCCn1c(Nc2ccc(C(=O)NO)cc2)nc2ccccc21,63.7% (inactive)
20,COc1cc(/C=C/C(=O)c2cc(-c3ccccc3)ccc2O)cc(OC)c1OC,58.3% (inactive)

row,SMILES,growth
1,Cc1cccc(C)c1NC(=O)CSC(=S)N1CCCCC1,110% (inactive)
2,CN(C)CC(C)(CN(C)C)C(=O)/C=C/c1c(Cl)cccc1Cl,-82.6% (active)
3,O=C(Nc1cc(Cl)cc(Cl)c1)Oc1c(Cl)c(Cl)c(Cl)c(Cl)c1Cl,101% (inactive)
4,O=C(O)C1(Cc2cccc(Nc3nccs3)n2)CCC(Oc2cccc(Cl)c2F)CC1 (stereo not given),33.4% (inactive)
5,CCC12CCC[N+]3([O-])CCC4(C(=Nc5ccccc54)C(O)(C(=O)OC)C1)C23 (stereo not given),112% (inactive)
6,O=C(Nc1ccc(N2CCNCC2)cc1)c1[nH]ncc1Nc1cc(C2CC2)ncn1,49.2% (inactive)
7,CS(=O)(CCCCN=C=S)=NC(=O)c1c(F)c(F)c(F)c(F)c1F (stereo not given),72.6% (inactive)
8,O=C(N/N=C/c1ccco1)c1[nH]c2ccc(Br)cc2c1-c1ccccc1,14.9% (inactive)
9,Oc1[nH]c2ccccc2c1N=Nc1nnc2n1N=C(c1ccccc1)CS2,104% (inactive)
10,COc1ccccc1CNCCCN1C(=O)c2ccc3c4c(ccc(c24)C1=O)C(=O)N(CCCNCCNCCCN)C3=O,-56.2% (active)
11,Cc1ccc2[nH]c3ccccc3c2c1,100% (inactive)
12,NC(=O)c1ccc(Br)o1,103% (inactive)
13,C[C@@H]1N=C(c2ccc(Cl)cc2Cl)Nc2nc3ccccn3c2C1=O,53.9% (inactive)
14,CS(=O)(=O)Nc1cncc(-c2ccc3ncnc(Nc4ccc(F)c(Cl)c4)c3c2)c1,-30.3% (active)
15,N#CC1C=CN(CC(N)=O)c2ccc3cccnc3c21 (stereo not given),96.2% (inactive)
16,N#CCCCCCn1c2ccccc2c2c3c(c4c5ccccc5[nH]c4c21)C(=O)N(O)C3=O,-32% (active)
17,Nc1c(-c2nc3ccc(Br)cc3c(=O)[nH]2)nnn1-c1ccccc1,65.6% (inactive)
18,COc1ccc(OC)c(C2C(C#N)=C(N)Oc3cc(O)ccc32)c1 (stereo not given),81.1% (inactive)
19,CN(C)c1ccc(C(=C2C=CC(=[N+](C)C)C=C2)c2ccc(N(C)C)cc2)cc1 (tested in a mixture with another compound),-95% (active)
20,O=C(Nc1ccc(F)cc1F)c1cc(Br)ccc1O,-19.6% (active)
